For assay [1], the target named is Tyrosine-protein kinase SYK (Homo sapiens) (UniProt P43405). The conditions noted are these: at 10 µM.
The target in assay [2] is T1, Mitogen-activated protein kinase kinase kinase 7 (Homo sapiens) (UniProt O43318).
T1 sequence (whole entry): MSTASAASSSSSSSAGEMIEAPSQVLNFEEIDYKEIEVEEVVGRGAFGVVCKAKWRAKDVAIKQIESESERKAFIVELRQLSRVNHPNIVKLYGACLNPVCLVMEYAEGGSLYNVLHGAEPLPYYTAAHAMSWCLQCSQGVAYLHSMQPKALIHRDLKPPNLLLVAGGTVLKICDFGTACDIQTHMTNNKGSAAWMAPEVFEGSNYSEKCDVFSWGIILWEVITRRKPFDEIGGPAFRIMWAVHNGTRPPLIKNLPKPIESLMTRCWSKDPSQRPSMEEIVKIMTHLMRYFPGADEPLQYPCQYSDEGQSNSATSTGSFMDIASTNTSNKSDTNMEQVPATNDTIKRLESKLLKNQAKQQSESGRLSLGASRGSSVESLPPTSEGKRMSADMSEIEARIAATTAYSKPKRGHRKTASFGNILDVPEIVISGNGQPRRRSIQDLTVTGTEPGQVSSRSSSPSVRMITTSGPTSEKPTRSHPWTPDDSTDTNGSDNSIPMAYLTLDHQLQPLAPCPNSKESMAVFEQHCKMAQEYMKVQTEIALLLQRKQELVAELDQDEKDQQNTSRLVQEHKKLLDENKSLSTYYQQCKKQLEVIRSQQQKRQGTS
Conditions: at 1 µM.

Assay [3] concerns the target T1, Mitogen-activated protein kinase kinase kinase 7 (Homo sapiens). Conditions: at 10 µM.
In assay [4] the target is T2, Serine/threonine-protein kinase TAO1 (Homo sapiens) (UniProt Q7L7X3).
T2 sequence (whole entry): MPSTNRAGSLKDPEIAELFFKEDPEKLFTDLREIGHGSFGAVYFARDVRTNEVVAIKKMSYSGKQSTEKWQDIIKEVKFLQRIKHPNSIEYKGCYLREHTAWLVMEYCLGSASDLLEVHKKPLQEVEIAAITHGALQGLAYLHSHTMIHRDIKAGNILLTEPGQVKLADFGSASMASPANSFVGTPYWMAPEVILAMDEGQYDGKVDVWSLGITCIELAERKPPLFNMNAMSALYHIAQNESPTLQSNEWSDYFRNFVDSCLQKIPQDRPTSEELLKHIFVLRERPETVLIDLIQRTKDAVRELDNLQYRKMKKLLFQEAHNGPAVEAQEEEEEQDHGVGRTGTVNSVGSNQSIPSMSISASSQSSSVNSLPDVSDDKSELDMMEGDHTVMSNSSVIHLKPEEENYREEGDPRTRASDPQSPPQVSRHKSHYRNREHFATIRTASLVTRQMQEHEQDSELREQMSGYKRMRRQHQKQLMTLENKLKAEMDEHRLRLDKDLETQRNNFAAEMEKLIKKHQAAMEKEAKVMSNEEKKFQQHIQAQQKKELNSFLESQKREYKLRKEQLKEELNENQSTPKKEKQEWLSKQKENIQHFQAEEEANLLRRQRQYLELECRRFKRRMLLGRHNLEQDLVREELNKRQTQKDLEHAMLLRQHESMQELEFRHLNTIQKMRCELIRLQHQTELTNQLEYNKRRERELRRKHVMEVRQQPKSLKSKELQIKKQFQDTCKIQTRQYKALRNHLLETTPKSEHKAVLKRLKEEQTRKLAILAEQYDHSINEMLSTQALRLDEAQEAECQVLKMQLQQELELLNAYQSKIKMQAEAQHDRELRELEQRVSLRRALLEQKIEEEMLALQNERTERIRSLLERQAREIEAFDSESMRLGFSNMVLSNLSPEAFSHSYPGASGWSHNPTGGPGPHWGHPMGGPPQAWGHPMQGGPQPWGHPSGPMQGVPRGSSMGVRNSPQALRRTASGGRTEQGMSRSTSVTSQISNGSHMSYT
Conditions: at 10 µM.

In assay [5] the target is T3, Serine/threonine-protein kinase TAO3 (Homo sapiens) (UniProt Q9H2K8).
T3 sequence (whole entry): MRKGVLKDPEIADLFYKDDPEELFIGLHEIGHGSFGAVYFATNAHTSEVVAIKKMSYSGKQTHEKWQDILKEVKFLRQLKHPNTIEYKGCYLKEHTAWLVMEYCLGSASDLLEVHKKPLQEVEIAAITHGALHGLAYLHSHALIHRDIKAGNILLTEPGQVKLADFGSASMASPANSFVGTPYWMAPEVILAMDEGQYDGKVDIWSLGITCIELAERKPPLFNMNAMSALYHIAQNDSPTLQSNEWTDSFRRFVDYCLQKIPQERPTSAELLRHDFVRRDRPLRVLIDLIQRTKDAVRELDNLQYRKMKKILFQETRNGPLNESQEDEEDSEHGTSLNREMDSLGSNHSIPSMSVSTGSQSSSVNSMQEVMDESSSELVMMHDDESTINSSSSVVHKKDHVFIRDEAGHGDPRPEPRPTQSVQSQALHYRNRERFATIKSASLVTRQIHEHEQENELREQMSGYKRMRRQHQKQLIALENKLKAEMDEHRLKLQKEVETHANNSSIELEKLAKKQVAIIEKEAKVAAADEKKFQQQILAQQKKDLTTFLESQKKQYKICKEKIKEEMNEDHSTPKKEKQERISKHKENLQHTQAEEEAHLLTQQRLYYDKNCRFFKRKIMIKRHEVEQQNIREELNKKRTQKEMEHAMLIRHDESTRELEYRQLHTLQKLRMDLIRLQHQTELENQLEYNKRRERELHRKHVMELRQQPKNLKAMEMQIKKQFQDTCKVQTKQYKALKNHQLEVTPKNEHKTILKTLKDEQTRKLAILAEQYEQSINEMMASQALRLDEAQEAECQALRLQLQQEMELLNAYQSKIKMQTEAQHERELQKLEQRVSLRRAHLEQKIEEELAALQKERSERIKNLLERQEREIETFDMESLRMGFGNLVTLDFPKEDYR
Conditions: at 10 µM.

In assay [6] the target is T4, Serine/threonine-protein kinase TBK1 (Homo sapiens) (UniProt Q9UHD2).
T4 sequence (whole entry): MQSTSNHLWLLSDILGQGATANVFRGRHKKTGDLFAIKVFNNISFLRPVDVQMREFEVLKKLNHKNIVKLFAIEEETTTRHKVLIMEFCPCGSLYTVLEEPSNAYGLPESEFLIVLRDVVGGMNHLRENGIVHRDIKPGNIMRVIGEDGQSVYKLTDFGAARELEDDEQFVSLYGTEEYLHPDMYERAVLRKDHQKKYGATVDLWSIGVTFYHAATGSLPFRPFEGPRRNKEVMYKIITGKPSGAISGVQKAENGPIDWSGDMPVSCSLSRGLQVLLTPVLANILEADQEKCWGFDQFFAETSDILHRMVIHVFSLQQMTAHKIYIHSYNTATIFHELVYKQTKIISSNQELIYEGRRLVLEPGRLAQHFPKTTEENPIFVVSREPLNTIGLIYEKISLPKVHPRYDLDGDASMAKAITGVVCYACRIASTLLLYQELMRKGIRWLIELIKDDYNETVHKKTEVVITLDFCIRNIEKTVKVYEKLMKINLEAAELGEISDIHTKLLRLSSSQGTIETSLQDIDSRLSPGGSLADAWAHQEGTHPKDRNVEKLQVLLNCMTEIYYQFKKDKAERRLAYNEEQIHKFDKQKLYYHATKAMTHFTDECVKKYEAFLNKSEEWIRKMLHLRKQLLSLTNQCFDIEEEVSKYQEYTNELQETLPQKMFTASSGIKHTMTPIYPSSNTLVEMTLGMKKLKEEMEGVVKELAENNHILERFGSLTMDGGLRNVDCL
Conditions: at 1 µM.

Assay [7] concerns the target T4, Serine/threonine-protein kinase TBK1 (Homo sapiens). Conditions: at 10 µM.
Assay [8] has as its target T5, TGF-beta receptor type-1 (Homo sapiens) (UniProt P36897).
T5 sequence (whole entry): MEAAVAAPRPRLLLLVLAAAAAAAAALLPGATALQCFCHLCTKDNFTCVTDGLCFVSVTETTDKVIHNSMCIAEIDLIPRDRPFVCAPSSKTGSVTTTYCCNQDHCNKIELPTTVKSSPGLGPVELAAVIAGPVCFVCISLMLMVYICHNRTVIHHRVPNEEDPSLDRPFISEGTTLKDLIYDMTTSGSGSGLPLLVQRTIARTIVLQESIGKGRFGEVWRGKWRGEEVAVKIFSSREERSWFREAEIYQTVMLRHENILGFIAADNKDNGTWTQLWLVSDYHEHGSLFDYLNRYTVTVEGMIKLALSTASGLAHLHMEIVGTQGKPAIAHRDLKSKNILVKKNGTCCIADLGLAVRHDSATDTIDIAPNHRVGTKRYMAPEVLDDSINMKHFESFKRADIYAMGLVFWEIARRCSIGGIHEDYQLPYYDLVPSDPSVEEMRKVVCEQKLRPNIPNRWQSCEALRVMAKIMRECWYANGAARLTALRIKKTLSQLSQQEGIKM
The conditions noted are these: at 1 µM.

In assay [9] the target is T5, TGF-beta receptor type-1 (Homo sapiens). Conditions: at 10 µM.
In assay [10] the target is Insulin-like growth factor 1 receptor (Homo sapiens) (UniProt P08069). Conditions: at 10 µM.

This passage reports residual activity results from ChEMBL document CHEMBL2218924, “A broad activity screen in support of a chemogenomic map for kinase signalling research and drug discovery” (Biochem J, 2013).

Sequence of Insulin-like growth factor 1 receptor (Homo sapiens) (P08069 31-736 limits assumed): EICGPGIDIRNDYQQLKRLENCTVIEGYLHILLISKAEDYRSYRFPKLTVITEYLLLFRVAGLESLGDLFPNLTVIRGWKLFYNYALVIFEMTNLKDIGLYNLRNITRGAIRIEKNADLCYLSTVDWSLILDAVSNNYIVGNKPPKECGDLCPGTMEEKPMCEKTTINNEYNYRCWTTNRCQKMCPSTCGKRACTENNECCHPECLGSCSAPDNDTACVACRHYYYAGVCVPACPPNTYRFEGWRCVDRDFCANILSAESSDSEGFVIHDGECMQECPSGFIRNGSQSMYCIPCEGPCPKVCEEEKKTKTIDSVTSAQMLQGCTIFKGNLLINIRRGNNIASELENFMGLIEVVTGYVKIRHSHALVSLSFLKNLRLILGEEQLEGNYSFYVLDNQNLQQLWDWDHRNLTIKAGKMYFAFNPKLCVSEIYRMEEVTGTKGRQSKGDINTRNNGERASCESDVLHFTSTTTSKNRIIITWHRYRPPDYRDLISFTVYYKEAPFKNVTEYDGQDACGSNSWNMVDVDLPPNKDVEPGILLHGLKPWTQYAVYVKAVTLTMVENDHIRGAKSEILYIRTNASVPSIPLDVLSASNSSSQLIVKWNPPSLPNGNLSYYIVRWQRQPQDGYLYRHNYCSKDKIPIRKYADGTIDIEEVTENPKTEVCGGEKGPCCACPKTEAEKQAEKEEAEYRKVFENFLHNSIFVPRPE
Sequence of Insulin-like growth factor 1 receptor (Homo sapiens) (P08069 741-1367 limits assumed): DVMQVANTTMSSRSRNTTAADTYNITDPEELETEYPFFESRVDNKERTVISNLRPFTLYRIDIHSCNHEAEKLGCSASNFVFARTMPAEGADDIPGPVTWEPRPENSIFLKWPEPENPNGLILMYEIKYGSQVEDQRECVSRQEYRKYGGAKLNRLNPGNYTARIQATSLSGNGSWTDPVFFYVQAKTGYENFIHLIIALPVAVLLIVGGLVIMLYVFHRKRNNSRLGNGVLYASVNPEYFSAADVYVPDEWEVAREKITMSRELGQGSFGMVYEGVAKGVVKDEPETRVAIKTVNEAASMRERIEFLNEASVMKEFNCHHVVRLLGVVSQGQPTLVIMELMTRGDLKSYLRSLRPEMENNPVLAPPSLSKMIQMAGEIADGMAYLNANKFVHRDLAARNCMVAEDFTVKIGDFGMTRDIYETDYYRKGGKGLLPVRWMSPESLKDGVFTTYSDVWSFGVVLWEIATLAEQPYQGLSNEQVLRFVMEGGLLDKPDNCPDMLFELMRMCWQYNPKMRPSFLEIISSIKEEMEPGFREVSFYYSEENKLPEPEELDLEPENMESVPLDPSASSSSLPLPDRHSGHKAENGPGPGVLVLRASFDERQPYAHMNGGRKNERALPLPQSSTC

As to `O=C(c1ccccc1)c1ccc(N2CCOCC2)cc1O`, the residual activity is 93% in assay [1]; 100% in assay [2]; 95% in assay [3]; 91% in assay [4]; 92% in assay [5]; 91% in assay [6]. Further, the residual activity in assay [7] is 77%; in [8] it was 95%; in [9] it was 99%; in [10], 93%.
